This is an account of results in PubChem BioAssay AID651821 (The Scripps Research Institute Molecular Screening Center, 2012).

Hit rate of the full screen: of about 370,000 compounds, about 4,700 (1.3%) were called active. The sample as a whole holds a higher share of actives than the screen did. Unmarked numbers belong to inactive results.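 How the source made its calls: active means inhibition above the plate cutoff, the mean of all test compounds on that plate plus 3 SD (cut at about 35% in these data); inactive means the rest.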

The experiment in a line: small molecules binding CAG repeat RNA – biochemical, fluorescence, primary screen (AID 651821).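 Further: 0% = DMSO alone and 100% = 100 µM mitoxantrone as full dye displacement; higher means more dye released from RNA so lower well fluorescence.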 Conditions: r(CAG) RNA repeat, TO-PRO-1 dye displacement fluorescence; at 3 µM; hits give high values.
Usually inhibition stands for the drop in the measured response relative to a control, in per cent. As to `COc1ccc(NC(=O)N(C)C[C@@H]2OCCCC[C@@H](C)Oc3ccc(NC(=O)NC4CCCCC4)cc3C(=O)N([C@H](C)CO)C[C@@H]2C)cc1`, the inhibition is 10%. Regarding `Cc1ccc(Cn2c(SCC(=O)N/N=C/c3ccccc3OCC(=O)O)nc3ccccc32)cc1`, the inhibition is 50% (active). As for `Cc1ccc(Cc2nnc(SCC(=O)Nc3ccccc3C)[nH]c2=O)cc1`, the inhibition is 15.2%. Consider `CC(=O)N1CCC(C(=O)Nc2nc(-c3ccccc3)ns2)CC1`, for which the inhibition is 6.24%. Take `CCCn1c(C)cc(-c2csc(NC(=O)CCc3nc4ccccc4c(=O)[nH]3)n2)c1C`: the inhibition is 24.8%. In the case of `Cc1ccc(C(=O)/C=C/Nc2ccc(S(=O)(=O)Nc3onc(C)c3C)cc2)cc1`, the inhibition was 48.3% (active). With `C=CCN(C(=O)[C@@H](CCCC)[C@@H](O)c1ccc(Cl)cc1)c1ccccc1`, the inhibition is -0.19%.

For the compound `O=C(NC1CCC1)c1ccc(C#Cc2cccc(F)c2)c[n+]1[O-]`, the inhibition is 1.31%. The value for `CCOC(=O)C1=C(C)NC(SC)=NC1c1ccccc1` (stereo unspecified) was 0.67%; that for `CCCOc1ccc(Oc2c(Cl)cnn(Cc3cccc4ccccc34)c2=O)cc1` was 6.74%; that for `COC(=O)C1=C(C)N(Cc2cccc(C(F)(F)F)c2)C(=NCc2ccccc2)NC1c1ccc(Cl)cc1` (stereo unspecified) was 6.45%.

For the compound `CCC(C)Cn1c(O)cc2nn(-c3nc4ccccc4s3)c(=O)c-2c1C` (stereo unspecified), the inhibition was 56.8% (active). In the case of `O=[N+]([O-])c1cc(S(=O)(=O)Nc2cccc(Cl)c2)ccc1N=Nc1c(O)[nH]c2ccccc12` it was 8.1%; in that of `Cc1ccc(S(=O)(=O)N/N=C(\c2ccccc2)C2CC2)cc1`, -0.89%. The value for `CCCCCCCCN1C(=O)[C@@H](CC(=O)N2CCN(C(=O)OCC)CC2)C[C@@]2(C(=O)OC)C1=C[C@H](C1CCCC1)O[C@@H]2C` was 5.15%. For `Cc1ccc(OCC(=O)Nc2ccc(C(=O)O)cc2NC(=O)COc2ccc(C)c(C)c2)cc1C`, the inhibition was 19.4%. The value for `COc1cc(C2CC(=O)N3CN(Cc4ccccc4)CSC3=C2C#N)ccc1OCc1ccccc1` (stereo unspecified) was 51.3% (active); that for `COc1ccc(NC(=O)CC2COc3ccccc3O2)c(OC)c1` (stereo unspecified) was -0.79%; that for `N#Cc1c(-c2ccc(F)cc2)cc(C2CC2)nc1SCC(=O)c1cccs1` was 1.58%.

`O=C(COc1ccccc1)Nc1ccc(C(=O)N2CCCC2)cc1`: the inhibition is -1.86%. The value for `CC1CCCN(S(=O)(=O)c2ccc(C(=O)Nc3nnc(-c4ccncc4)o3)cc2)C1` (stereo unspecified) was 35% (active); that for `Cc1ccc(CSCC(=O)N(C)CC(=O)Nc2cccc(F)c2)cc1` was -1.65%. The value for `Cc1ccccc1-c1ccc2c(c1)O[C@@H](CN(C)Cc1ccc(C(=O)O)cc1)[C@@H](C)CN([C@H](C)CO)S2(=O)=O` was 51.3% (active); that for `c1csc(-c2nnc(SCc3nc4ccccc4[nH]3)o2)c1` was 0.42%. As to `COC(=O)C[C@H]1CC[C@H]2[C@H](COc3ccc(NC(=O)C4CC4)cc3C(=O)N2C)O1`, the inhibition was -1.01%. Take `Cn1c2ccccc2c2cc(/C=C(\NC(=O)c3ccccc3)C(=O)NCC(=O)O)ccc21`: the inhibition is 35.8% (active).

`CC(=O)Nc1cnc(-c2ccc(O)cc2C)cn1`: the inhibition was 1.38%.

Take `Cc1nn2c(c1-c1ccccc1)N=C(c1ccco1)CC2c1ccccc1` (stereo unspecified): the inhibition was 11.8%.

For `Fc1ccc2cnc(-c3ccccc3)cc2c1`, the inhibition was 2%. On to `COc1cc(OC)c(S(=O)(=O)Nc2ccccc2C(=O)O)cc1S(=O)(=O)Nc1ccccc1C(=O)O`, for which the inhibition is 63.4% (active).

Consider `Cc1ccc(-n2ncc3c(Nc4cccc(C(=O)O)c4)ncnc32)cc1`, for which the inhibition was 40.9% (active).

On to `O=C1Nc2ccccc2OC1CC(=O)N1CCCCCCC1` (stereo unspecified), for which the inhibition is 4.22%. The value for `CCOc1ccc(N/C(N)=N/c2nc(C)c(C)c(=O)[nH]2)cc1` was 1.99%.

As for `Cc1c(Cl)cccc1NC(=O)CCC(=O)N/N=C/c1ccco1`, the inhibition is -4.6%. For the compound `Cc1ccc(Cn2cc(CN3[C@@H](C)COc4cc(Br)ccc4S3(=O)=O)nn2)cc1`, the inhibition is 3.68%.

`COCc1[nH]nc2c1C(c1ccccc1)N(c1ccccc1)C2=O` (stereo unspecified): the inhibition is -0.7%. In the case of `O=C(CCCN1C(=O)/C(=C\c2ccco2)SC1=S)Nc1cccc2ccccc12` it was 40.1% (active). The value for `CCc1c(C)sc(NC(=O)c2cccs2)c1C(N)=O` was 5.17%; that for `COC(=O)C[C@@H]1CC[C@@H]2[C@H](COc3ccc(NC(=O)c4cccc(F)c4)cc3C(=O)N2C)O1` was -0.86%; that for `O=C(CCC1CCCN(Cc2ccc(O)c(Cl)c2)C1)NCc1ccccc1F` (stereo unspecified) was -2.68%. The value for `Cc1cc2nc(-c3ccco3)c(Cc3cccc(F)c3)n2c(C)c1Br` was 37% (active); that for `O=C(C1CCN(S(=O)(=O)c2ccc(Br)s2)CC1)N1CCN(C2CCCCC2)CC1` was -5.64%; that for `Cc1ccc(S(=O)(=O)N2CCCC2CO)cc1` (stereo unspecified) was -2.42%.

`O=C(COc1ccccc1)Nc1nonc1NC(=O)COc1ccccc1`: the inhibition is 8.22%. The value for `Cc1ccc(C(=O)O)c(NC=O)c1OCc1ccccc1` was 0.76%; that for `CN(C(=O)COC(=O)c1cc(-c2ccco2)nc2ccccc12)C1CCS(=O)(=O)C1` (stereo unspecified) was 42.3% (active).

In the case of `CN(C(N)=NC(=O)/C=C/c1ccccc1)C(C#Cc1ccccc1)Cc1ccccc1` (stereo unspecified), the inhibition is 3.26%. The value for `COc1ccccc1C(=O)NC1CCCCN(C(C)C)C1=O` (stereo unspecified) was -0.3%; that for `CCC(Oc1ccccc1C)C(=O)Nc1ccc(S(=O)(=O)Nc2cc(C)on2)cc1` (stereo unspecified) was 20.8%. On to `CCOc1ccc(CC(=O)Nc2ccc(S(=O)(=O)Nc3cc(C)on3)cc2)cc1OCC`, for which the inhibition is 22.4%.

As to `O=C(Nc1nc(-c2ccco2)c(-c2ccco2)s1)c1ccco1`, the inhibition was 70.5% (active).

Regarding `CC(OC(=O)c1ccccc1N1C(=O)C2C3CCC(C3)C2C1=O)C(=O)c1ccccc1` (stereo unspecified), the inhibition was -4.3%. In the case of `CN(C)C(=O)N1CCN(C(=O)[C@@H](Cc2ccccc2)NC(=O)[C@H]2O[C@@H](n3ccc(N)nc3=O)[C@H](O)[C@@H]2O)CC1`, the inhibition is 2.21%.

For `O=C(NNc1c2ccccc2nc2ccccc12)c1cc2ccccc2cc1O`, the inhibition is 49.2% (active). In the case of `O=C(Nn1c(SCc2ccc([N+](=O)[O-])cc2)nc2ccccc2c1=O)c1ccc(F)cc1` it was 25.7%. The value for `C=CCN1[C@@H](Cc2ccccc2)COc2cccc(N3CCSCC3)c2S1(=O)=O` was 5.53%.
